Calls of active or inactive are those of the source. How the source made its calls: active means hit-call score of the fitted dose curve at least 0.9, where 1 is the maximum; inactive means score below 0.9.
read-out: Tumor necrosis factor (Homo sapiens) (UniProt P01375); experiment: BSK_BT_xTNFa: BioMAP Diversity Plus: BT Assay for Tumor necrosis factor alpha (TNF-alpha) Biomarker Activity (AID 2284230); conditions: primary human B cells with PBMC
Experimental: BSK_BT is a cell-based, multiplexed-readout assay that uses B cell and peripheral blood mononuclear cells, a human vascular primary cell co-culture, with measurements taken at 24 hours after chemical dosing in a microplate: 96-well plate.BSK_BT_xTNFa is an assay component of the BSK_BT assay. It measures secreted TNF-alpha related to regulation of gene expression using LumineX xMAP technology.Data from the assay component BSK_BT_xTNFa was analyzed at the endpoint, BSK_BT_xTNFa, in the positive analysis fitting direction relative to DMSO as the negative control and baseline of activity. Using a type of cytokine quantitation reporter, gain or loss-of-signal activity can be used to understand protein changes. To generalize the intended target to other relatable targets, this assay endpoint is annotated to the 'cytokine' intended target family, where the subfamily is 'inflammatory factor'.
The levels of cell surface (or secreted, indicated by the prefix "s") biomarker endpoints were measured by ELISA. Overt cytotoxicity to cells in confluent adherent cultures (all systems other than the BT system) was assessed by measuring total protein levels using sulforhodamine B (SRB) staining in parallel cultures at the time of biomarker measurements, indicated as SRB endpoints. For proliferation assays for adherent cell types, individual cell types are cultured at sub-confluence and relative cell numbers quantified by SRB staining at time points optimized for each system (48 h: 3C and CASM3C systems; 72 h: BT and HDF3CGF systems; 96 h: SAg system). SRB was performed by staining cells with 0.1% SRB after fixation with 10% TCA and reading wells at 560 nm.Viability and proliferation of PBMC (T cells) was quantified by Alamar Blue reduction for the SAg and BT systems. For PBMC viability (referred to as PBMC Cytotoxicity within the assay endpoint names), cells were plated (75,000/well in a 96-well plate) and then chemical samples added for 1 h before addition of activators, SEB and TSST-1 (20 ng/mL final concentration each). Cells were incubated for 90 h. Then, Alamar Blue (20 uL/well) (Invitrogen, Cat DAL1100) was added for 6 h, and the plates were read with a fluorescence microplate reader at 546/580 nm (excitation/emission). For PBMC proliferation, cells were plated and activated as above but incubated for only 16 h prior to addition of Alamar Blue. Plates were read after 6 h.

Tumor necrosis factor (Homo sapiens), sequence (P01375 whole entry, looked up): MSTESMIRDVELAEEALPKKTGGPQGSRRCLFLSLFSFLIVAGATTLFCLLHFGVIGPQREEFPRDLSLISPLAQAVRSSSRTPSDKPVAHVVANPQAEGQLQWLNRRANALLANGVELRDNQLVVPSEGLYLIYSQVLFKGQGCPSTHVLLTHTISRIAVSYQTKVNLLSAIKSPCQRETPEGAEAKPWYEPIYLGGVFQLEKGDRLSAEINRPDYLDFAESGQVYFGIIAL

Row | SMILES | outcome | AC50
1 | CCCCCCCCCCCCCCCCCC(=O)OCC(CC)CCCC (stereo not drawn) | inactive | –
2 | Cc1ccc(O)c(C(C)(C)C)c1 | inactive | –
3 | c1ccc2sc(SN(C3CCCCC3)C3CCCCC3)nc2c1 | inactive | –
4 | C=C(C)C(=O)O[C@H]1C[C@@H]2CC[C@@]1(C)C2(C)C | inactive | –
5 | O=C=NC1CCC(CC2CCC(N=C=O)CC2)CC1 (stereo not drawn) | inactive | –
6 | CCCCCCCCCC=O | inactive | –
7 | c1ccc2c(c1)c1cccc3ccc4cccc2c4c31 | inactive | –
8 | O=C1CCCCCCCCCCCCCCO1 | – | 35.8 µM (active)
9 | CC(=O)/C=C/C1=C(C)CCCC1(C)C | inactive | –
10 | Cc1ccc2n[nH]nc2c1 | inactive | –
11 | O=C(O)C[C@H](O)C[C@H](O)/C=C/c1c(C2CC2)nc2ccccc2c1-c1ccc(F)cc1 | – | 3 µM (active)
12 | BrC1CCC(Br)C(Br)CCC(Br)C(Br)CCC1Br (stereo not drawn) | – | 28.2 µM (active)
13 | Nc1cc([N+](=O)[O-])ccc1Cl | inactive | –
14 | C=C[Si](OCC)(OCC)OCC | inactive | –
15 | Cc1ccc(Nc2ccc(O)c3c2C(=O)c2ccccc2C3=O)cc1 | inactive | –
16 | CC(C)Oc1ccccc1O | inactive | –
17 | CC1CCC(C(C)CS)CC1S (stereo not drawn) | inactive | –
18 | CC(C)c1ccc(C(C)C)cc1 | inactive | –
19 | CCc1c(C)cc(N)c(CC)c1N | inactive | –

Row | SMILES | outcome | AC50
20 | CCCCC/C=C/C=C/C=O | – | 35.7 µM (active)
21 | CCCCC(CC)COC(=O)/C=C\C(=O)OCC(CC)CCCC (stereo not drawn) | inactive | –
22 | COC(=O)c1ccc(C)cc1 | inactive | –
23 | C#C[C@]1(O)CC[C@H]2[C@@H]3CCC4=Cc5oncc5C[C@]4(C)[C@H]3CC[C@@]21C | – | 33.7 µM (active)
24 | N#Cc1ccc(CC(=NNC(=O)Nc2ccc(OC(F)(F)F)cc2)c2cccc(C(F)(F)F)c2)cc1 | inactive | –
25 | CCCCC(CC)COCCC#N (stereo not drawn) | inactive | –
26 | CCn1c2ccccc2c2cc(N)ccc21 | inactive | –
27 | O=C1OC2(c3cc(Br)c(O)c(Br)c3Oc3c2cc(Br)c(O)c3Br)c2c(Cl)c(Cl)c(Cl)c(Cl)c21 | – | 13.2 µM (active)
28 | CC(=O)O[C@]1(C(C)=O)CC[C@H]2[C@@H]3C[C@H](C)C4=CC(=O)CC[C@]4(C)[C@H]3CC[C@@]21C | inactive | –
29 | CC1COc2ccccc2N1C(=O)C(Cl)Cl (stereo not drawn) | inactive | –
30 | O=[N+]([O-])c1cc(C(F)(F)F)ccc1Cl | inactive | –
31 | CCCCCCCCC=O | inactive | –
32 | O=P(c1ccccc1)(c1ccccc1)c1ccccc1 | inactive | –
33 | CC(C)(COC(=O)c1ccccc1)COC(=O)c1ccccc1 | inactive | –
34 | O=C(O)c1cn(-c2ccc(F)cc2)c2cc(N3CCNCC3)c(F)cc2c1=O | inactive | –
35 | CN(CCOc1ccc(CC2SC(=O)NC2=O)cc1)c1ccccn1 (stereo not drawn) | inactive | –
36 | CC(=O)Nc1ccccc1O | inactive | –
37 | CNC[C@H](O)c1cccc(O)c1 | inactive | –
38 | O=C(O)c1cn(C2CC2)c2cc(N3CCNCC3)c(F)cc2c1=O | inactive | –

From PubChem BioAssay (EPA / NIEHS)
